# DT40 TDP1 CPT = DT40-hTDP1 cell growth loss with CPT; chicken DT40 Tdp1-/-;hTDP1 cells + 20 nM CPT, ATP luminescence, 48 h; actives 12% (n = 420,000); Potency, µM (doses to about 46.2 µM), for inactives: at the top dose activity change, negative = growth inhibition, most hits filed as inhibitors; also: potency is read from the fitted curve at half-maximal effect; nearly all actives have a fitted effect of over 55% in size
#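 Chicken DT40 Tdp1-/- cells complemented with human TDP1, 400 cells/well, exposed to compounds plus 20 nM camptothecin for at least 48 h at 37 C; viability read as ATP content by CellTiter-Glo luminescence.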
# DT40 TDP1 no CPT = qHTS for Inhibitors of human tyrosyl-DNA phosphodiesterase 1 (TDP1): qHTS in cells in absence of CPT; DT40 Tdp1-/- hTDP1 cells, no CPT, ATP luminescence, 48 h; Potency, µM (doses to about 46.2 µM), for the others: top-dose activity change, negative = growth inhibition, hits mostly inhibitors; actives 15% (n = 420,000); AID 686978, 2013; also: potency is read from the fitted curve at half-maximal effect; nearly all actives have a fitted effect of over 55% in size
#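 Chicken DT40 Tdp1-/- cells complemented with human TDP1, screened without camptothecin (DMSO vehicle only), 400 cells/well. Compounds pin-transferred, cells incubated at 37 °C for at least 48 hr. Growth read as ATP-dependent luminescence (CellTiter-Glo, 30 min at RT).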
# HT1080 IDH1KD tx = toxicity to HT-1080 IDH1 knockdown cells (counter line); HT-1080 IDH1 knockdown viability, ATP luminescence, 48 h; Potency, µM (highest dose often 46.1 µM), inactives show top-dose activity, negative = toxicity, actives largely listed as cytotoxic; actives 2% (n = 360,000); AID 686971;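 also: potency is read from the fitted curve at half-maximal effect; 0% = DMSO wells and -100% = cell-free medium wells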
#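 Assay cells: HT-1080 with IDH1 knockdown, 750 per well, RPMI/5% FBS. Exposure: 48 h at 37 °C following 2 h pre-incubation. Read: CellTiter-Glo luminescence; fitted concentration-response, curve class assigned.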
# IL1B secr inh = inflammasome signaling inhibition, IL-1 beta readout; actives 4.7% (n = 360,000); activity change, % at 57.5 µM; THP-1 LPS/ATP IL-1B secretion, AlphaLISA, 16 h; active compounds read low; in the data active = activity change below about -50%; inconclusive = mostly about -30% to -49%
#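 THP-1 cells pretreated 1 hr with compounds (up to 57.5 uM final), then stimulated with LPS (250 ng/mL final) plus ATP (1.25 mM final); secreted IL-1B measured by AlphaLISA after 16 hr, decreased signal indicating inhibition.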
# HT1080-NT tox = kills 2HG-producing HT-1080-NT fibrosarcoma cells; actives 1.6% (n = 360,000); Potency, µM (series often up to 46.1 µM), inactives show top-dose activity, negative = less viability, most hits filed as cytotoxic; HT-1080-NT fibrosarcoma viability, CellTiter-Glo ATP luminescence, 48 h;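 also: NT is the 2HG producing partner of a matched IDH1 knockdown line; potency is read from the fitted curve at half-maximal effect; 0% = DMSO-treated cells and -100% = media-only wells without cells; nearly all actives have a fitted effect of over 55% in size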
#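 750 cells/well, RPMI + 5% FBS; 2 h settle, compound pin-transfer, 48 h at 37 degrees C. CellTiter-Glo 10 min RT, luminescence. Normalized to DMSO and media-only wells.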
# Active calls of the source: *; ? = inconclusive; / = not tested or not shown; [ ] = dose if it differs, or a comment. This is a sample that favours compounds with a hit; in the whole collection about 19% have one here. Unless noted, calls follow the shape of the dose curve; as a rule, active = well fitted curve in the direction sought with a large enough effect; inconclusive = small, poorly fitted or top-dose-only effect, or another doubt; inactive = no such curve, though single readings can be large; an effect the other way counts as inactive or inconclusive. Unless noted, % is scaled to controls: 0 for no effect and ±100 for the full control effect.
SMILES,DT40 TDP1 CPT,DT40 TDP1 no CPT,HT1080 IDH1KD tx,IL1B secr inh,HT1080-NT tox
CCCCn1c(-c2nonc2N)nc2ccccc21,?,?,-26%,35,-5%
Cn1c(-c2cc(Cl)ccc2O)nc2c1c(=O)[nH]c(=O)n2Cc1ccccc1,18µM*,13µM*,?,60,-8%
COc1ccccc1NC(=O)c1nn(C)c2c1CS(=O)(=O)c1ccccc1-2,-22%,-18%,/,/,/
COC(=O)C1=C(C)NC(C)=C(C(=O)OC)C1C(=O)OCC(=O)NC1CCCCC1C (stereo unspecified),-13%,-5%,11%,-1,9%
COc1ccc(CNC(=O)CN2C(=O)CCCc3ccccc32)cc1,-20%,2%,/,/,/
COc1ccc(-c2cc(C(=O)NCCc3ccccc3)c3c(-c4ccc(Cl)cc4)[nH]nc3n2)cc1,12µM*,10µM*,/,/,/
Cc1ccc(C(=O)OC(C(=O)Nc2ccc(Cl)cc2C(F)(F)F)c2ccccc2)cc1 (stereo unspecified),?,23µM*,?,14,?
COC(=O)c1ccccc1C(=O)N(c1ccccc1)c1ccccc1,6.5µM*,15µM*,3%,12,-3%
COc1cccc(Nc2nc(C(N)Cc3ccc(Cl)cc3)cs2)n1 (stereo unspecified),6.5µM*,6.5µM*,16µM*,-67*,23µM*
Cc1cc2nc(NCCCO)n(CC(=O)c3cc(C(C)(C)C)c(O)c(C(C)(C)C)c3)c2cc1C,16µM*,23µM*,-8%,-51*,-3%
Cc1ccc(S(=O)(=O)N2CCOCC2)cc1NC(=O)CSc1nnc2cc(C)c3ccccc3n12,?,23µM*,-12%,-21,-1%
S=C(NCc1ccccn1)Nc1cccc(Cl)c1,?,?,-4%,-18,2%
O=C(NCc1ccccc1)C1C(c2ccccc2)=Nc2ccccc2N1C(=O)c1cccnc1 (stereo unspecified),1%,-12%,-10%,44,-3%
Cc1cc(=O)[nH]c(N2CCCCC2)n1,10%,-2%,18%,0,6%
CC(C)Oc1cc(F)ccc1-c1cc(C(=O)Nc2ccccc2)[nH]n1,?,23µM*,3%,-3,-13%
COc1ccc(C(C)(C)C)cc1NC(=O)c1cncc(Br)c1,?,18µM*,-7%,-22,0%
Cc1cccc(-c2c3c(nc4c2c(=O)n(C)c(=O)n4C)-c2ccccc2C3O)c1 (stereo unspecified),5.8µM*,4.6µM*,-5%,7,5%
COc1cccc(NC(=O)CN(C)C(C)C(=O)N2CCCC2)c1 (stereo unspecified),-3%,-1%,-2%,-1,-5%
Cc1cc(=O)n(CC(=O)Nc2ccc([N+](=O)[O-])cc2)c(-n2nc(C)cc2C)n1,18µM*,21µM*,/,/,/
O=C(N[C@H]1C/C=C\C[C@H](CC(=O)N(CCO)Cc2ccccc2)C(=O)NC[C@H](c2ccccc2)OC1=O)OCC1c2ccccc2-c2ccccc21,6.5µM*,6.5µM*,4%,-2,4%
CC(C)(C)OC(=O)N1CCC(c2c(C(=O)N3CCN(c4ccccc4)CC3)cnn2-c2ccccc2)CC1,?,16µM*,/,/,/
COCCNC(=O)C1(C)CCN(C(=O)c2ccc3c(c2)C(C)(C)CCC3(C)C)C1 (stereo unspecified),?,26µM*,2%,28,2%
COc1ccc(OC)c(NC(=O)Cn2cnc3sc(C)c(S(=O)(=O)N4CCN(c5ccccc5OC)CC4)c3c2=O)c1,21µM*,?,/,/,/
CCOC(=O)C1(CCCc2ccccc2)CCN(Cc2nccn2CC)CC1,?,?,?,-55*,?
Cc1c(C2CCN(CCc3ccccc3)CC2)noc1-c1ccc(Cl)cc1,12µM*,9.2µM*,/,/,/
SMILES,DT40 TDP1 CPT,DT40 TDP1 no CPT,HT1080 IDH1KD tx,IL1B secr inh,HT1080-NT tox
O=C(Nc1ccc(S(=O)(=O)N2CCCCC2)cc1)c1ccccc1F,-4%,?,-9%,?,1%
O=P(C1=C(N2CCOCC2)/C(=C\c2ccccc2)CC1)(N1CCOCC1)N1CCOCC1,1%,-15%,-2%,-19,2%
C/C(=C\CO)CCC(C)CCCC(C)CCCC(C)C (stereo unspecified),-3%,-10%,/,/,/
Cc1ccc2cc(CN(Cc3ccco3)C(=S)NCC3CCCO3)c(=O)[nH]c2c1C (stereo unspecified),18µM*,26µM*,7%,-26,5%
O=C(CSc1nnc2scc(-c3ccc(Cl)cc3)n12)Nc1ccc(F)cc1,-8%,-20%,/,/,/
CCOc1ccc(CCNc2ncnc3onc(-c4ccc(Cl)cc4)c23)cc1,9.2µM*,8.2µM*,/,/,/
CC(=O)c1ccc(N2CCC(c3cc(-c4ccc(Cl)cc4Cl)n[nH]3)CC2)c([N+](=O)[O-])c1,4.1µM*,6.5µM*,?,-55*,14µM*
CCC(C)(C)n1nnnc1C(c1ccccc1)N1CCN(Cc2ccccc2)CC1 (stereo unspecified),19%,6%,-2%,-6,6%
O=C1NC[C@H](CCCCN2C[C@H](Cc3ccc(O)cc3)N(CCc3ccc(O)cc3)C(=O)C2=O)N(CC2CCCCC2)C1=O,6%,-8%,?,4,18%
CCOc1ccc(NS(=O)(=O)c2ccc(C(=O)N3CCCCC3)cc2)cc1,15µM*,13µM*,-19%,32,-2%
CC(C)N1CCC1(C)C(=O)Nc1cccc2ccccc12 (stereo unspecified),?,?,-3%,12,1%
CC(NC(=O)c1ccc2c(c1)sc1nc(-c3ccc(F)cc3)cn12)C12CC3CC(CC(C3)C1)C2 (stereo unspecified),-10%,-7%,/,/,/
Cc1cc(C)c(S(=O)(=O)N2CCN(C(=O)N(C)C)CC2)c(C)c1,?,?,-2%,0,-2%
COc1cc(OC)c(OC)cc1CN1CCc2nc(N3CCN(c4ncccn4)CC3)ncc2C1,16µM*,23µM*,/,/,/
CC(=O)Nc1ccc(NC(=O)C2Cc3c(-c4ccc5c(c4)OCO5)ccnc3O2)cc1 (stereo unspecified),-7%,-6%,27%,-2,19%
CCCCOc1ccc(C2=NNC(=O)CC2)cc1,-24%,-4%,?,-20,?
Cc1cc(C(=O)N/N=C/c2ccc(C)o2)c2ccccc2n1,1.5µM*,1.3µM*,?,52,3.3µM*
CC(C)(C)OC(=O)NCCc1nnc(SCc2c(Cl)cccc2Cl)o1,-19%,9%,-3%,0,-3%
CS(=O)(=O)c1ccc(-c2nc(-c3ccc(F)cc3)c(-c3ccncc3)[nH]2)cc1,?,27µM*,/,/,/

# Compound activity: PubChem BioAssay, National Center for Advancing Translational Sciences (NCATS)
